Screening data (PubChem BioAssay)
TRPV1 ag: agonists of human vanilloid receptor 1 (TRPV1); TRPV1-expressing cells, Fluo-8 calcium influx, agonist mode; activation, % at 8.33 µM; 320,000 tested, 0.19% active; in the data active = activation above about 80%; inconclusive = between about 30% and that limit; note: 0% is about no effect
Target sequence (Q8NER1 whole entry, looked up): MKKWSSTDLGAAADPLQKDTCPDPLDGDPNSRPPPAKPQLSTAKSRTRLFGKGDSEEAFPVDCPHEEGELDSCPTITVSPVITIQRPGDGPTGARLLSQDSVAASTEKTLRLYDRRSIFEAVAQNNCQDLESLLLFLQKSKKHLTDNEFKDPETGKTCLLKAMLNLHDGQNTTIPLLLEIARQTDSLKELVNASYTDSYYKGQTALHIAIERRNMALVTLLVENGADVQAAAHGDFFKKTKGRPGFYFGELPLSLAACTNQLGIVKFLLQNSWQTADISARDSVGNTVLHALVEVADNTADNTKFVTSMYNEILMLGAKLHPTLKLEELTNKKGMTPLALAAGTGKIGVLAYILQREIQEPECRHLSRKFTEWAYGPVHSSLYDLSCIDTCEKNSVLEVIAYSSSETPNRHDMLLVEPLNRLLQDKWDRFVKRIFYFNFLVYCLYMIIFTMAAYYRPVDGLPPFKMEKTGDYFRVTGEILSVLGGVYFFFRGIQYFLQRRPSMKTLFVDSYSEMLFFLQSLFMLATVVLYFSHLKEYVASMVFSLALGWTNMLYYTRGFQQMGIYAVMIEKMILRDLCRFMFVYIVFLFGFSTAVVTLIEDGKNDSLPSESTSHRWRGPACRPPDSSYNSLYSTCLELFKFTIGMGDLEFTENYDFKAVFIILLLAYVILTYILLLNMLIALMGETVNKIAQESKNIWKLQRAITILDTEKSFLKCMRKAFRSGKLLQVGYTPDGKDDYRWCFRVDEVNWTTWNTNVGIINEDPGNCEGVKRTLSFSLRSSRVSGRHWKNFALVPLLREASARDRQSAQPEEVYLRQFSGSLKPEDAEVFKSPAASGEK
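TRPV1-expressing cells were cultured overnight at 35.5C and loaded with Fluo-8 calcium dye for 40 to 90 min at room temperature. After a 10 s baseline, compound was added and calcium influx was read kinetically for 3 min (ex 480/em 520 nm).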
TRPML1 blocker: inhibitors of human TRPML1 channel | Q9GZU1 | TRPML1-inducible cells, Ca2+ dye fluorescence, FDSS; active compounds read low; inhibition of EC80 agonist-evoked calcium signal | activity change, negative = inhibition, % (concentration not given with the values) | 390,000 tested, 0.02% active | AID 624415; in the data active = activity change below about -50%; inconclusive = between about -30% and that limit;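 note: stimulus is agonist 54-4 at its EC80 concentration; % is set by controls: 0 for no effect and ±100 for the full control effect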
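Calcium fluorescence in TRPML1-DL cells induced overnight with Tet: a 110 s read after compound pin addition, then a 110 s antagonist read after challenge with 54-4 at 4 uM final (EC80).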
TRPML1 ag: agonists of human TRPML1 channel | Q9GZU1 | TRPML1-expressing cells, Ca2+ dye fluorescence, FDSS | activation, % (concentration not given with the values) | 410,000 tested, 0.12% active | AID 624414; in the data active = activation above about 50%; inconclusive = mostly about 30% to 49%; note: 0% is about no effect
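In this qHTS format, compounds were pin-transferred onto Ca8-dye-loaded TRPML1-DL cells induced with Tet overnight, and intracellular Ca2+ fluorescence was recorded kinetically for 110 s after a 10 s baseline. A subsequent 4uM final 54-4 (EC80) addition followed by a second 110 s read served as the antagonist phase.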
TRPV1 PAM: enhances activation of the human vanilloid receptor TRPV1 | Q8NER1 | TRPV1-expressing cells, Fluo-8 calcium influx, capsaicin EC20 potentiation | 320,000 tested, 0.02% active | potentiation, % at 8.33 µM | AID 540277; in the data active = potentiation above about 80%; inconclusive = between about 30% and that limit; note: 0% is about no effect
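Fluo-8 calcium influx in TRPV1-expressing cells, kinetic read (ex 480/em 520 nm). Compound added and read 3 min for agonist activity, followed by capsaicin at EC20 final and 2 min further read for enhancement.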
The depositor's hits bear a star; ? = inconclusive; . = not tested or not shown. The list is not random: actives were taken first. Their share in the collection is about 0.27%.

SMILES	TRPV1 ag	TRPML1 blocker	TRPML1 ag	TRPV1 PAM
Cc1ccc(C(=O)Nc2ccc3ncccc3c2)cc1	?	-4.9	-0.6	-3.8
COc1ccccc1Cn1c(=O)c2ccccc2n2c(SCC(=O)N3CCCCC3)nnc12	4.7	-60.7*	2.1	-8.2
CS(=O)(=O)N1CCc2cc(C(=O)Nc3ccc(Br)cc3)ccc21	88.2*	?	1.0	-6.7
Cc1ccc(NC(=O)c2ccc3c(c2)CCN3S(C)(=O)=O)cc1	.	2.0	-0.7	.
CCOc1ccccc1N(CC(=O)N1CCOCC1)S(=O)(=O)c1ccc(SC)cc1	8.4	-3.1	104.8*	-33.5
CC1CCCN(c2ccc(C(=O)Nc3cccnc3)cc2[N+](=O)[O-])C1 (centres undefined)	87.3*	14.6	-2.0	-2.6
CCOC(=O)[C@H]1[C@H]2COc3ccc(OC)cc3[C@@H]2N2C(=O)c3cc(OC)ccc3NC(=O)[C@@]12C	97.1*	80.5	-1.1	5.2
N=c1oc2c3c4c(cc2cc1C(=O)Nc1ccccc1)CCCN4CCC3	83.7*	-6.0	0.0	11.3
Cc1nc2ccc(F)cc2cc1C(=O)Nc1cccc(Cl)c1C	?	1.5	-0.2	-10.1
COc1cc(Nc2nc3ccccc3nc2NS(=O)(=O)c2ccc([N+](=O)[O-])cc2)cc(OC)c1OC	13.6	?	118.9*	0.8
O=C(Nc1cccc([N+](=O)[O-])c1)c1cccc(C(=O)Nc2cccc([N+](=O)[O-])c2)c1	3.1	7.6	-0.1	26.0
Cc1ccccc1S(=O)(=O)Cc1ccc(C(=O)NCc2cccnc2)o1	-0.4	-9.8	-0.7	4.3
Cc1ccc(N2CCN(C(=O)Nc3cccc([N+](=O)[O-])c3)CC2C)cc1 (centres undefined)	82.9*	-5.1	5.6	1.0
CCOC(=O)[C@H]1[C@H]2COc3ccc(OC)cc3[C@@H]2N2C(=O)c3ccccc3NC(=O)[C@@]12C	100.0*	-12.7	-0.4	-7.3
CC(C)(C)NC(=O)CN(C(=O)CCC(=O)Nc1nccs1)c1ccc2c(c1)OCCO2	0.9	30.3	-0.6	4.0
CCN(CC)c1nc(C=Cc2ccc(N(C)C)cc2)c2nccnc2n1	.	-2.8	63.6*	.
N#CC1(c2ccc(NC(=O)c3ccccc3)cc2)CCCC1	?	.	.	-28.5
CCOC(=O)[C@H]1[C@H]2COc3ccc(Cl)cc3[C@@H]2N2C(=O)c3cc(Br)ccc3NC(=O)[C@@]12C	?	-23.1	-0.2	?
CSc1nnc(SCC(=O)N(C)c2c(N)n(Cc3ccccc3)c(=O)[nH]c2=O)s1	0.3	8.0	-0.9	8.2
N#Cc1ccccc1S(=O)(=O)N1CCN(CC(O)CN2CCOCC2)CC1 (centres undefined)	-0.9	-8.4	-0.6	-7.0
CNC(=O)c1c(NC(=O)c2ccc(S(=O)(=O)N(C)c3ccccc3)cc2)sc2c1CCN(C(C)C)C2	13.4	3.2	7.3	-5.8
CN(C)c1ccc(/C=C/c2ccnc3c2ccc2ccccc23)cc1	.	.	16.3	.
COc1ccc(NC(=O)c2ccc3c(c2)N(C)CCS3)cc1	96.6*	17.8	0.9	-27.5
CCOc1ccc(NC(=O)c2ccc(S(=O)(=O)N(C)C)cc2)cc1	?	-4.1	-0.9	-3.8
Cc1ncsc1CCC(=O)N1CCCC(Nc2ccc(C(C)C)cc2)C1 (centres undefined)	83.7*	62.6	0.0	0.0
SMILES	TRPV1 ag	TRPML1 blocker	TRPML1 ag	TRPV1 PAM
CC1(c2ccc3ccccc3c2)NC(=O)N(CC(=O)N2CCN(Cc3ccccc3)CC2)C1=O (centres undefined)	5.3	1.9	0.3	10.4
CCOC(=O)c1ccc(-c2ccc(/C=C(\C#N)c3nc4ccc(C)cc4[nH]3)o2)cc1	.	-28.6	50.7*	.
COCCN(Cc1cc2cccc(C)c2[nH]c1=O)C(=O)c1ccccc1	-2.5	11.5	0.9	3.0
CCOc1ccc(NC(=O)CCNS(=O)(=O)c2ccc3c(c2)CCC(=O)N3)cc1	-0.8	-9.5	-0.4	-2.9
CC(=O)N1CCc2cc(S(=O)(=O)CCC(=O)Nc3ccc(C)cc3Br)ccc21	.	5.0	-0.1	.
Cc1ccc(-n2nc(C)c3c(C)c(CCC(=O)NCc4ccccc4Cl)c(C)nc32)cc1	.	10.5	-0.3	.
Cc1ccc(O)c(NC(=S)NC(=O)Cc2ccc(Cl)cc2)c1	11.2	0.7	74.6*	9.7
CCc1ccc(NC(=O)c2ccc3ncsc3c2)cc1	85.7*	.	.	-2.8
CC(C)c1ccc(NC2CCCN(C(=O)c3cc(C(C)C)[nH]n3)C2)cc1 (centres undefined)	-3.1	-4.0	-1.2	-49.6
CCCCCCCCCC[n+]1ccc(/C=C/c2c(C)[nH]c3ccccc23)cc1	.	.	122.9*	.
CCOc1ccc(CNC(=O)CCSCc2ccccc2F)cc1OC	104.4*	3.2	-0.2	-9.5
CN(C)S(=O)(=O)c1ccc(NC(=O)c2ccc3ncsc3c2)cc1	80.1*	14.5	-0.6	-21.1
CN(C)c1ccc(C=Cc2nccc3ccccc23)cc1	.	.	13.0	.
